HT1080 IDH1KD tx = toxicity to HT-1080 IDH1 knockdown cells (counter line) | HT-1080 IDH1 knockdown viability, ATP luminescence, 48 h | Potency, µM (series often up to 46.1 µM), actives largely listed as cytotoxic | 2% of 360,000 active
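In this qHTS, HT-1080 cells depleted of IDH1 are exposed for 48 h at 37 °C to compound titrations. Toxicity is scored from CellTiter-Glo luminescence, with DMSO as full viability and medium alone as none.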
IL1B secr inh = inhibitors of inflammasome signaling (IL-1 beta secretion) | 4.7% of 360,000 active | THP-1 LPS/ATP IL-1B secretion, AlphaLISA, 16 h; hits give low values | activity change, % at 57.5 µM | AID 743279; in the data active = activity change below about -50%; inconclusive = mostly about -30% to -49%
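Secreted IL-1B measured by AlphaLISA bead assay after 16 h compound exposure of THP-1 cells; compounds (final up to 57.5 uM) added 1 h before LPS (250 ng/mL) and ATP (1.25 mM) stimulation; lower signal means less secretion.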
12-LOX inh = blocks human arachidonate 12S-lipoxygenase. P18054. purified 12hLO, xylenol orange hydroperoxide absorbance. Potency, µM (highest dose often 108 µM), actives largely listed as inhibitors. 1.1% of 580,000 active
Target sequence (P18054 whole entry, looked up): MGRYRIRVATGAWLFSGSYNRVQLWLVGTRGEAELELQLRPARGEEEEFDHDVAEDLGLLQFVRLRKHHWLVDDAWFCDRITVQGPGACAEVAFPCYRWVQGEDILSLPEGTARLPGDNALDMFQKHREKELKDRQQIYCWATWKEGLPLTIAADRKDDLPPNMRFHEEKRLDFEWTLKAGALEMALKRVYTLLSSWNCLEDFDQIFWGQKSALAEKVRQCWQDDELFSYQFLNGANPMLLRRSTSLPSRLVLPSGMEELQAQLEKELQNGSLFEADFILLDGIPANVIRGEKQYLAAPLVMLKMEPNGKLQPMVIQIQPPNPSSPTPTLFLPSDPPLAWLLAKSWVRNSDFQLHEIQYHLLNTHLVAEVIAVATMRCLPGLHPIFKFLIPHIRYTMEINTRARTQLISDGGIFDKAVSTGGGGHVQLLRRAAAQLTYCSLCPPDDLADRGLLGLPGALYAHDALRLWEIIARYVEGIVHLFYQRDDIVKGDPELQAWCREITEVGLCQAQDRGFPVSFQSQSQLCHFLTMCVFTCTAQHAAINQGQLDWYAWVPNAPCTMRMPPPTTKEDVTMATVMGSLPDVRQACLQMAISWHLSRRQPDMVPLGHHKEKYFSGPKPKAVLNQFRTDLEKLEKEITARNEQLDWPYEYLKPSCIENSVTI
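Purified human 12hLO (150 nM final) in 25 mM Hepes, 0.01% Triton X-100, pH 7.0 was preincubated 15 min at room temperature with compound. Then 40 uM arachidonic acid was added, 30 min. Hydroperoxide was read by Fe-XO absorbance ratio 573/405 nm.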
DT40 TDP1 CPT = growth inhibition of DT40 Tdp1-/-;hTDP1 cells with camptothecin (screen for TDP1 inhibitors) | chicken DT40 Tdp1-/-;hTDP1 cells + 20 nM CPT, ATP luminescence, 48 h | Potency, µM (doses to about 46.2 µM), most hits filed as inhibitors | 12% of 420,000 active | AID 686979; also: nearly all actives have a fitted effect of over 55% in size
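Chicken DT40 Tdp1-/- cells complemented with human TDP1, 400 cells/well, exposed to compounds plus 20 nM camptothecin for at least 48 h at 37 C; viability read as ATP content by CellTiter-Glo luminescence.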
DT40 TDP1 no CPT = qHTS for Inhibitors of human tyrosyl-DNA phosphodiesterase 1 (TDP1): qHTS in cells in absence of CPT. DT40 Tdp1-/- hTDP1 cells, no CPT, ATP luminescence, 48 h. Potency, µM (top dose mostly 46.2 µM), actives largely listed as inhibitors. 15% of 420,000 active; also: nearly all actives have a fitted effect of over 55% in size
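A cellular qHTS used chicken DT40 cells lacking endogenous Tdp1 but carrying stably transfected human TDP1. Compounds were applied without camptothecin, and cell growth kinetics were judged by ATP-dependent luminescence after ≥48 hr.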
HT1080-NT tox = kills 2HG-producing HT-1080-NT fibrosarcoma cells | HT-1080-NT fibrosarcoma viability, CellTiter-Glo ATP luminescence, 48 h | 1.6% of 360,000 active | Potency, µM (top dose mostly 46.1 µM), usual class: cytotoxic;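 also: NT is the 2HG producing partner of a matched IDH1 knockdown line; nearly all actives have a fitted effect of over 55% in size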
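Compounds were tested in concentration-response format on HT-1080-NT cells for 48 hours at 37 degrees C. Cell viability came from CellTiter-Glo luminescence; curves were classified by r2, response magnitude and activity.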
A number is an active result; - = inactive; ? = inconclusive; . = no result shown; [ ] = another dose, or the depositor's remark. This is one part of a sample in which hits are shown more often than they occur. Unless noted, calls follow the shape of the dose curve; as a rule, active = well fitted curve in the direction sought with a large enough effect; inconclusive = small, poorly fitted or top-dose-only effect, or another doubt; inactive = no such curve, though single readings can be large; an effect the other way counts as inactive or inconclusive.

SMILES	HT1080 IDH1KD tx	IL1B secr inh	12-LOX inh	DT40 TDP1 CPT	DT40 TDP1 no CPT	HT1080-NT tox
CNS(=O)(=O)c1cccc(C(=O)NCC(c2cccs2)N(C)C)c1 (stereo not drawn)	-	-	-	-	-	-
CCCCCn1c(N2CCN(c3cccc(Cl)c3)CC2)nc2c1c(=O)[nH]c(=O)n2C	-	?	-	21µM	23µM	-
CS(=O)(=O)Nc1ccc(-c2cccc3nccn23)cc1	-	-	-	-	-	-
CCOC(=O)[C@]12CCCC=C1N(Cc1ccc(Cl)cc1Cl)C(=O)[C@H](CC(=O)N1CCOCC1)C2	-	-	-	?	15µM	-
COc1ccc(S[C@@H](CCN2CC[C@H](C)CCC2=O)c2ccccc2)cc1	-	?	-	10µM	14.6µM	-
Cc1ccc(SCCN2CCC(C)CCC2=O)cc1 (stereo not drawn)	-	-	-	-	?	-
Cc1ccc(C(C)C)c(OCc2n[nH]c(=S)n2Cc2ccc(Cl)cc2)c1	.	.	28µM	.	.	.
NS(=O)(=O)c1ccc(CCNc2nc3c(-c4cccc(F)c4)nnn3c3ccccc23)cc1	-	-	-	?	12µM	-
Cc1ccc(F)cc1NC(=O)c1nn(-c2ccccc2)c(=O)c2ccccc12	.	.	-	.	.	.
CC(=O)Nc1ccc(CN(Cc2ccc(NC(C)=O)cc2)C[C@H]2C[C@@H]3CCN2C[C@@H]3c2cc(-c3ccco3)nc(C)n2)cc1	.	.	-	.	.	.
COc1ccccc1-c1cc2nc(NCCc3ccncc3)ccn2n1	-	-	-	?	?	-
c1ccc(CN2CCN(CCOCCOc3ccc4c(c3)CCC4)CC2)cc1	?	-60	50µM	?	23µM	16µM
CCOc1ccc(CNC(=O)CC(C)n2ccc(C)n2)cc1 (stereo not drawn)	.	.	-	.	.	.
CC(/C=N/NC(=S)Nc1cccc(S(=O)(=O)N(C)C)c1)c1ccccc1 (stereo not drawn)	-	-	-	?	?	-
Cc1cccc(C(=O)N(Cc2cccs2)C2CC2)c1	.	.	-	.	.	.
Clc1cccc(/C=N/Nc2ccc(Cl)c(Cl)c2)c1	.	.	5.6µM	.	.	.
CS(=O)(=O)NCCC(=O)O	.	.	-	.	.	.
CC(CC(=O)Nc1ccc2c(c1)c(=O)n(C)n2Cc1ccc(F)cc1)C(F)(F)F (stereo not drawn)	-	-	-	?	?	-
CN1C(=O)/C(=C\c2cc(N=Nc3ccccc3)ccc2O)SC1=S	-	-	-	20.6µM	23.1µM	-
CC1CC(=O)Nc2cc(S(=O)(=O)NCc3ccccn3)ccc2S1 (stereo not drawn)	.	.	-	.	.	.
COc1ccc(CCNC(=O)CCc2c(C)nc3cc(-c4ccc(Cl)cc4)nn3c2C)c(OC)c1	.	.	-	?	?	.
CO[C@@H]1CO[C@H]2[C@@H]1OC[C@@H]2NC(=S)Nc1ccc(Cl)cc1	.	.	79.4µM	.	.	.
CCN(CC)c1ccc(/C=N/NC(=O)OC)c(O)c1	-[9.24 µM]	-	-	?	25.9µM	-
CCn1ncc(NC(=O)Cn2ncc3cc(-c4ccc(N(C)C)cc4)ccc32)n1	.	.	-	.	.	.
Fc1ccccc1-c1noc2c1CN(Cc1cccn1-c1nccs1)CC2	.	.	-	.	.	.
SMILES	HT1080 IDH1KD tx	IL1B secr inh	12-LOX inh	DT40 TDP1 CPT	DT40 TDP1 no CPT	HT1080-NT tox
Cc1nn(-c2ccccc2)c2nc(C3CC3)cc(C(=O)Nc3ccccc3F)c12	.	.	-	7.3µM	5.8µM	.
O=C(CSCc1nc2cccnc2n1C1CCCCC1)NCc1cccc(Br)c1	.	.	-	16µM	21µM	.
COc1ccc2c(c1)C(=O)C(=O)N2CC1COc2ccccc2O1 (stereo not drawn)	-	-	-	1µM	0.58µM	?
O=C1CCN(C(=O)c2cccs2)CCCC(CO)CCN1 (stereo not drawn)	.	.	-	.	.	.
CCCCNc1c(-c2ccc(-c3ccc(C(C)=O)cc3)c(OC)c2)nc2cnccn12	?	-	.	10µM	?	?
COc1ccc(C2=NN(C(=O)c3cccs3)C(c3ccc4nccnc4c3)C2)cc1 (stereo not drawn)	.	.	-	.	.	.
CN(C)C(=O)CCc1ccc2c3c([nH]c2c1)[C@]1(CCC2CCCC2)[C@@H](C(=O)N2CCOCC2)C[C@H](CC(=O)NCCC2=CCCCC2)C(=O)N1CC3	?	-	-	23µM	23µM	-

Compound activity: PubChem BioAssay, National Center for Advancing Translational Sciences (NCATS)
